Molecules are shown by their SMILES. Active and inactive are the calls of the source.

Assay [1] relates to Human papillomavirus type 1a protein E7 (residues 44-93). The assay is described as follows: small molecules binding HPV E7 44-93 – biochemical, small-molecule microarray, residues 44-93, 635 nm fluorescence, primary screen (AID 1108).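 Also: E7 fragment applied at 1 µg/mL in TBST for 1 h at 4 C; score combines spot fluorescence with its signal to noise ratio.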 The following applies: fluorescence 635 nm, higher = more signal.
Assay [2] can be described thus: hepatitis C replication reporter changes, two-sided – Huh7 cells, luciferase reporter, HCV replication inhibitor project, primary screen (AID 1109).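 Also: huh7 hepatoma cells harbouring a luciferase neomycin HCV replicon reporter; luciferase luminescence as measure of HCV replicon replication; test concentration not given here.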 The following applies: Huh7 HCV replicon luciferase reporter, 48 h; higher = more signal. Background: In a reporter assay the amount or activity of a reporter protein is the signal.
In assay [3] the target is Left-right determination factor 2 (Homo sapiens) (UniProt O00292). Put plainly: small molecules binding LEFTY2 protein – biochemical, small-molecule microarray, 635 nm fluorescence scan, primary screen (AID 1110). The following applies: higher = more signal.
Left-right determination factor 2 (Homo sapiens), sequence (O00292 whole entry, looked up): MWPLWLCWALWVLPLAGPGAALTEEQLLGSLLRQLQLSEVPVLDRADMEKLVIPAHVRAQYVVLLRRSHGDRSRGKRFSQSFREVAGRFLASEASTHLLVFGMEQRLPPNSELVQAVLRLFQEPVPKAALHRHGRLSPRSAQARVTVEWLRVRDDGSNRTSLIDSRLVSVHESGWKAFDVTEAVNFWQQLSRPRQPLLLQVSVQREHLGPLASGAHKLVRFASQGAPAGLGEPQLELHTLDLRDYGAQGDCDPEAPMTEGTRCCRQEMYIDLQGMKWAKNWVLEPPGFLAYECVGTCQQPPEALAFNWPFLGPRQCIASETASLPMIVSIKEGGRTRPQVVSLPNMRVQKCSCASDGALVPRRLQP
Assay [4] deals with Calmodulin-1 (Homo sapiens) (UniProt P0DP23). The assay is described as follows: small molecules binding calmodulin-1 with EGTA – biochemical, small-molecule microarray, Cy5-labelled CALM1, profiling panel (AID 1111).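 Also: labelled calmodulin applied in Tris saline Tween buffer holding calcium plus EGTA and DTT.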 Conditions: Cy5-CALM1 binding fluorescence, higher = more signal.
The target is the same in assay [5]. Put plainly: small molecules binding Ca-loaded calmodulin-1 – biochemical, small-molecule microarray, Cy5-labelled CALM1, plus calcium, artefact control for SMM control-protein annotation, profiling panel (AID 1112).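 Also: score merges spot fluorescence with signal to noise from triplicate slides.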 Conditions: Cy5-CALM1 binding fluorescence, higher = more signal.
Assay [6] is described as follows: probe aWnt5a binding to arrayed compounds – biochemical, biotinylated probe, 635/667 nm fluorescence, primary screen (AID 1113).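 Also: score merges 667 nm fluorescence intensity with signal-to-noise per printed feature.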 Conditions: small-molecule microarray, higher = more signal.
Assay [7] in a line: probe aShh binding to arrayed compounds – biochemical, biotinylated probe, 635/667 nm fluorescence, primary screen (AID 1114).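 Also: probe is biotin-labelled aShh protein from a stem cell growth factor screen; measures binding of labelled protein to compounds printed on the slide; score merges feature fluorescence at 667 nm with signal-to-noise.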 The following applies: small-molecule microarray, higher = more signal.
Assay [8] in a line: probe aNog binding to arrayed compounds – biochemical, biotinylated probe, 635/667 nm fluorescence, primary screen (AID 1115).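 Also: probe is biotinylated aNog protein used at 0.15 µg/mL for 1 h at 4 C; z-score combines 667 nm fluorescence of each spot with its signal to noise.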 Conditions: small-molecule microarray, higher = more signal.
The target in assay [9] is Torsin-1A-interacting protein 1 (Homo sapiens) (UniProt Q5JTV8). The assay is described as follows: compound microarray binding of lysate hLAP1 – cell lysate, small-molecule microarray, COS7 lysate, 635/667 nm fluorescence, primary screen (AID 1116). Conditions: 635 nm fluorescence, higher = more signal.
Torsin-1A-interacting protein 1 (Homo sapiens), sequence (Q5JTV8 whole entry, looked up): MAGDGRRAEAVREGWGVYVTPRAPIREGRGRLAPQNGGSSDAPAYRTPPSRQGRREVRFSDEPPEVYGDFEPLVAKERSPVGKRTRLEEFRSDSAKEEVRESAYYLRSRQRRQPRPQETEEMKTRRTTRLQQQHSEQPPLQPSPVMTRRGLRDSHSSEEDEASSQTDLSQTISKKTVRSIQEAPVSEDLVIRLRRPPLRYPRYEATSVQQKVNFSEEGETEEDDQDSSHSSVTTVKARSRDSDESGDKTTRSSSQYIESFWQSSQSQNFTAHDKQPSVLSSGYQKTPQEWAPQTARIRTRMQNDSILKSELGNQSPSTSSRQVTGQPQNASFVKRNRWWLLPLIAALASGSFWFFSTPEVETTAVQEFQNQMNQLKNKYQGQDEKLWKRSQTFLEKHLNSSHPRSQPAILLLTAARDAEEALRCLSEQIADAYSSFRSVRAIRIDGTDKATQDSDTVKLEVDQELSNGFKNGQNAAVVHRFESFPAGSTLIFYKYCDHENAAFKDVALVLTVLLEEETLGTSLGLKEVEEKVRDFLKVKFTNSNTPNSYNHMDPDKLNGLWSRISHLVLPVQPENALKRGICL
Assay [10] has as its target Alpha-bungarotoxin (Bungarus multicinctus) (UniProt P60615). Put plainly: compounds binding labelled alpha-BTX control protein – biochemical, small-molecule microarray, Alexa647 label, 635/667 nm fluorescence, artefact control for SMM control protein annotation, profiling panel (AID 1117). Conditions: alpha-BTX-A647 binding fluorescence, higher = more signal.
A further assay deals with Albumin (Bos taurus) (UniProt P02769). The assay is described as follows: compounds binding labelled BSA control protein – biochemical, small-molecule microarray, Alexa647 label, 635/667 nm fluorescence, artefact control for SMM control protein annotation, profiling panel (AID 1118).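 Also: score merges 667 nm emission intensity and signal-to-noise per printed compound spot.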 Conditions: BSA-A647 binding, fluorescence 635 nm, higher = more signal.
Albumin (Bos taurus), sequence (P02769 whole entry, looked up): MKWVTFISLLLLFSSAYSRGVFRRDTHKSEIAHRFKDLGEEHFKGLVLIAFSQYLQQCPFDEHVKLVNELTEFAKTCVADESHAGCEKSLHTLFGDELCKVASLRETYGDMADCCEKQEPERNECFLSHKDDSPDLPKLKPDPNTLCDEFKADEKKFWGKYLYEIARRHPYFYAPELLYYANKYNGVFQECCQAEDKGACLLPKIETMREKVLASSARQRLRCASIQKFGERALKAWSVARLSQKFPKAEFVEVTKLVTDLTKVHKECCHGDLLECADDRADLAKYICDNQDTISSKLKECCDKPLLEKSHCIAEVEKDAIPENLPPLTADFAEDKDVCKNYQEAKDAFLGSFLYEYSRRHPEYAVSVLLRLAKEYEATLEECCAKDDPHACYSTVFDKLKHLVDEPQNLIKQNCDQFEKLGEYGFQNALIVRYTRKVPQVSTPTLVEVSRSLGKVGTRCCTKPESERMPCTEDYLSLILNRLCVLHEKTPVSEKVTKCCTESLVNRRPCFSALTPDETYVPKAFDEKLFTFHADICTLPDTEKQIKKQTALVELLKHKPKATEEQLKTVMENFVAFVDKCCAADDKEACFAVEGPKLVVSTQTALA
Assay [11] is described as follows: probe aXIP binding to arrayed compounds – biochemical, NeuroSMM set, 635/667 nm fluorescence, primary screen (AID 1119).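 Also: probe is the protein aXip251-270 applied at 1 µg/mL to compound-printed slides; binding of probe to printed compounds measured as 667 nm fluorescence plus signal to noise.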 The following applies: small-molecule microarray, higher = more signal, called active from +8 up or from −8 down.
Assay [12] can be described thus: probe aNOTCH3 binding on compound microarray – biochemical, small-molecule microarray, 635/667 nm fluorescence, primary screen (AID 1120).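 Also: probe is a biotin-tagged antibody raised against NOTCH3 rather than NOTCH3 protein; score merges spot fluorescence near 667 nm with spot signal to noise.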 The following applies: higher = more signal.
The nature of assay [13]: probe aNOTCH2 binding on compound microarray – biochemical, small-molecule microarray, 635/667 nm fluorescence, primary screen (AID 1121).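 Also: score merges feature fluorescence read at 667 nm with its signal to noise.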 The following applies: higher = more signal.
For assay [14], the target named is Carbonic anhydrase 2 (Homo sapiens) (UniProt P00918). The assay is described as follows: compounds binding carbonic anhydrase 2 – biochemical, small-molecule microarray, Alexa647-labelled CAII, profiling panel (AID 1122). Conditions: CAII-A647 binding fluorescence, higher = more signal.
A short description of assay [15]: COS7 lysate on small-molecule microarray, probe aHis, 635 nm (AID 1123).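 Also: z-score combines 667nm fluorescence intensity with signal-to-noise per printed compound spot.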 The following applies: COS7 cell lysate, fluorescence, higher = more signal.
Assay [16] in a line: probe aLAP1 signal on lysate-treated microarray – cell lysate, small-molecule microarray, COS7 lysate, primary screen (AID 1124).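 Also: lysate comes from COS7 cells expressing LAP1 and is applied at 0.3 µg/mL; score merges spot fluorescence near 667 nm with signal-to-noise over triplicate slides.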 The following applies: probe aLAP1, fluorescence, higher = more signal.
The subject of a further assay is Sam68 (KHDRBS1). Put plainly: compounds binding KHDRBS1 protein – biochemical, small-molecule microarray, 635 nm fluorescence, primary screen (AID 1125).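 Also: score merges 667 nm channel intensity with signal to noise over triplicate slides.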 The following applies: higher = more signal.
Assay [17] concerns Chordin-like protein 2 (CHRDL2). The assay is described as follows: compounds binding chordin-like 2 – biochemical, small-molecule microarray, 635 nm fluorescence, primary screen (AID 1126).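 Also: printed compound slides probed with Chrdl2 protein at 4 µg/mL for 1 h at 4 C; score merges 667 nm emission intensity with signal to noise over three replicate slides.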 The following applies: fluorescence 635 nm, higher = more signal.
Assay [18] deals with Concanavalin-A (Canavalia ensiformis) (UniProt P02866). The assay is described as follows: compounds binding concanavalin A lectin – biochemical, small-molecule microarray, Alexa647 label, 635 nm, artefact control for SMM control protein annotation, primary screen (AID 1127).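 Also: z combines 667 nm emission intensity with signal-to-noise across three replicate slides.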 The following applies: ConA-A647 binding fluorescence, higher = more signal.
Concanavalin-A (Canavalia ensiformis), sequence (P02866 whole entry, looked up): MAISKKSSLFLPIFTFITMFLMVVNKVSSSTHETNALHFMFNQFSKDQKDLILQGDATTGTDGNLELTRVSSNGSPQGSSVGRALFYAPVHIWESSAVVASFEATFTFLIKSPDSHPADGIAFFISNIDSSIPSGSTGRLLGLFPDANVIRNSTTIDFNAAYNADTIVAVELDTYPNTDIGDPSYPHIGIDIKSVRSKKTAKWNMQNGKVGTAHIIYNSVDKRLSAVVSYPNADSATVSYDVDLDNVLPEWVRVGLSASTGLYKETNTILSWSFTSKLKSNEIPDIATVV

Alpha-bungarotoxin (Bungarus multicinctus), sequence (P60615 whole entry, looked up): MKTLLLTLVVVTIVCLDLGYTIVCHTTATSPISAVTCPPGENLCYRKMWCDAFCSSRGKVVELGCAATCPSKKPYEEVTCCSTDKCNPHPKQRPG

Take `C=CC[C@@]1(C(=O)NCC(O)CO)N=C(c2ccc(OCCCO)cc2)O[C@@H]1c1ccccc1` (stereo not given in full): the composite z-score in [1] is 1.21; in assay [3], -0.834; in [4], 2.22; in assay [5], 0.971; in assay [6] it was 0.512; in assay [7], 0.786. The composite z-score in [8] is -0.419; in assay [9], 3.73; in [10] it was 2.59; in the assay with Albumin (Bos taurus), 0.814; in assay [12], 0.13; in assay [13], -0.0028. Besides, the composite z-score in [14] is 0.797; in assay [15] it was 3.84; in [16], 0.595; in the assay on Sam68 (KHDRBS1) it was 1.22; in [17] it was -0.381; in assay [18], -0.237. This compound returned a z-score in assay [2] of 0.235. In addition, the composite Z-score in assay [11] was 1.81 (inactive).

As to `[N-]=[N+]=NCc1ccccc1C[C@@]1(C(=O)NCCN2CCOCC2)N=C(c2ccc(OCCCO)cc2)O[C@@H]1c1ccccc1CN=[N+]=[N-]`, the composite z-score came out at 1.42 in assay [1]; 0.461 in assay [3]; 1.68 in assay [4]; 0.191 in assay [5]; 0.0037 in assay [6]; 0.199 in assay [7]. The composite z-score in assay [8] was found to be 0.291; in assay [9] it was 0.272; in assay [10] it was 1.04; with Albumin (Bos taurus) it was 0.511; in [12], 0.338; in assay [13], 0.12. The composite z-score was determined as 0.568 in assay [14]; 2.23 in [15]; 0.0232 in [16]; 1.31 in the assay with Sam68 (KHDRBS1); 0.139 in assay [17]; 1.06 in assay [18]. Besides, the z-score in assay [2] was -2.7. Moreover, the composite Z-score in assay [11] is -0.0957 (inactive).

Turning to `CCC[C@@H]1C[C@@]1(CCC)[C@@H](NC(=O)c1ccco1)c1ccc(Cl)cc1`, the composite z-score in assay [1] was -1.06; in assay [3], -0.936; in [4], -0.177; in [5] it was 0.0344; in [6] it was -0.252; in assay [7] it was 0.254. Also, the composite z-score in assay [8] was 0.756; in assay [9], -0.678; in assay [10], -0.0776; with Albumin (Bos taurus) it was -0.638; in assay [12], -0.173; in assay [13], -0.0324. Also, the composite z-score in assay [14] was -0.464; in assay [15] it was -0.241; in [16] it was -0.0117; in the assay on Sam68 (KHDRBS1) it was -1.48; in assay [17], -0.493; in assay [18], -0.517. The z-score in assay [2] was -0.49. Further, the composite Z-score in assay [11] is -0.392 (inactive).

As for `O=C1c2ccccc2C(=O)C2CC([C@H]3Oc4ccccc4S(=O)(=O)N4CCC[C@@H]34)=CCC12` (stereo not given in full), the composite z-score in [1] was -0.811; in assay [3], 0.0197; in [4] it was -0.488; in [5], 0.184; in [6], -0.124; in assay [7], -0.0362. The composite z-score in assay [8] is -0.273; in assay [9], 0.123; in assay [10], 0.0404; with Albumin (Bos taurus) it was 0.793; in assay [12], -0.122; in [13] it was -0.117. Also, the composite z-score in assay [14] is -0.241; in assay [15], -0.296; in assay [16], -0.363; in the assay on Sam68 (KHDRBS1) it was -0.557; in assay [17], 0.139; in assay [18] it was -1. The compound also had a z-score in assay [2] of -1.34. Moreover, in assay [11], the composite Z-score was 0.251 (inactive).

As for `COC(=O)C(CC#Cc1ccc2c(c1)[C@]1(C(=O)N2)[C@H](C(=O)N2CCc3cc(OC)c(OC)cc3C2)[C@H]2C(=O)O[C@H](c3ccccc3)[C@H](c3ccccc3)N2[C@@H]1c1ccc(O)cc1)C(=O)OC`, the composite z-score in assay [1] is 1.27; in assay [3], 1.35; in assay [4], 1.35; in assay [5], 0.537; in [6], -0.0303; in [7] it was 0.529. For the same compound, the composite z-score is -0.491 in [8]; 0.908 in assay [9]; 1.12 in assay [10]; -1.1 with Albumin (Bos taurus); 0.233 in [12]; 0.0273 in [13]. In addition, the composite z-score in assay [14] is 0.326; in assay [15], 1.64; in [16], -0.137; with Sam68 (KHDRBS1) it was 1.29; in assay [17] it was 1.25; in [18] it was 1.16. This compound also returned a z-score in assay [2] of -1.06. Also, in assay [11], the composite Z-score was -0.0536 (inactive).
